Results filed as inconclusive are left out. The source made the active and inactive calls. Calls come from the whole dose curve; as a rule, active = well fitted cell-killing curve with a large enough effect; inconclusive = small, poorly fitted or top-dose-only effect, or effect the other way; inactive = flat fitted curve, though single readings scatter.
Tested on: OV90
Assay: Primary qHTS to identify gynecologic anti-cancer compounds using libraries of approved drugs and bioactive compounds (AID 1345084); note: nearly all actives have a fitted effect of over 55% in size
Settings: Gynecologic cancer cell panel viability, ATPlite luminescence, 48 h; series mostly up to 57.5 µM; activity change, negative = cytotoxicity: at the top concentration
How it was run: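 48 h compound exposure at 37 C, 5% CO2; five-point qHTS. ATPlite luminescence readout of cell ATP.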
% is set by controls: 0 for no effect and ±100 for the full control effect; potency is the fitted concentration of half-maximal effect.

Compound | activity change, negative = cytotoxicity | Potency
COC(=O)C1C(CC(C)=O)C=CC(O)C12Oc1cc(C)cc(O)c1C2=O (stereo unspecified) | -5.85% [at 38.5 µM] (inactive) | 
CC1(C)CCC[C@@]2(C)[C@H]1[C@H](O)C=C1COC(=O)[C@@]12O | -2.93% (inactive) | 
O=C(O)Cc1nn(Cc2nc3cc(C(F)(F)F)ccc3s2)c(=O)c2nccnc12 | -1.12% (inactive) | 
CC1CCC2(C(=O)OC3OC(CO)C(O)C(O)C3O)CCC3(C(=O)O)C(=CCC4C5(C)CCC(OC6OC(C)C(O)C(O)C6O)C(C)(C)C5CCC43C)C2C1C (stereo unspecified) | -3.71% [at 25.3 µM] (inactive) | 
CC(CO[C@@H]1O[C@H](COC(=O)/C=C/c2ccc(O)c(O)c2)[C@@H](O)[C@H](O)[C@H]1O)C1(O)COC(=O)C1 (stereo partly specified) | 8.85% [at 25.3 µM] (inactive) | 
CCCCN(CCCC)C(=O)CN1C[C@H](c2ccc3c(c2)OCO3)[C@@H](C(=O)O)[C@@H]1c1ccc(OC)cc1 | -1.16% (inactive) | 
CC(C)C(=O)O[C@@H]1[C@@H](O)[C@@H](O[C@H]2O[C@H](CO)[C@@H](O)[C@H](O)[C@H]2O)O[C@H](CO)[C@H]1O | 8.61% [at 25.3 µM] (inactive) | 
CC1(C)CC[C@]2(C(=O)O)CC[C@]3(C)C(=CCC4[C@@]5(C)CCC(O[C@@H]6OC[C@H](O)[C@H](O)[C@H]6O[C@@H]6O[C@H](CO)[C@@H](O)[C@H](O)[C@H]6O)[C@@](C)(CO)C5CC[C@]43C)[C@@H]2C1 (stereo partly specified) | 4.18% [at 25.3 µM] (inactive) | 
CCc1c(CC(N)=O)c2cc(OCCCP(=O)(O)O)ccc2n1Cc1ccccc1 | 9.42% (inactive) | 
COc1ccc(C[C@H](N)C(=O)N[C@H]2[C@@H](O)[C@H](n3cnc4c(N(C)C)ncnc43)O[C@@H]2CO)cc1 |  | 3.16 µM (active)
COC(=O)C1=CO[C@@H](O[C@@H]2O[C@H](CO)[C@@H](O)[C@H](O)[C@H]2O)[C@@H]2[C@@H](C(=O)OC)[C@@H](O)C(O)[C@H]12 (stereo partly specified) | -0.43% [at 25.3 µM] (inactive) | 

From PubChem BioAssay (NCATS)
